The source of these data is PubChem BioAssay.

For assay [1], the system named is Plasmodium falciparum Sir2 (PF13_0152, Sir2A). The assay can be described thus: Plasmodium falciparum Sir2A binding compounds – biochemical, small-molecule microarray, 635 nm fluorescence, primary screen (AID 1098).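 Further: score merges spot fluorescence intensity with its signal-to-noise ratio.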 To be noted: fluorescence 635 nm, higher = more signal.
A short description of assay [2]: probe aDKK1 binding to arrayed compounds – biochemical, biotinylated probe, 635/667 nm fluorescence, primary screen (AID 1099).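 Further: score merges 667nm spot fluorescence with signal to noise across triplicate slides.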 To be noted: small-molecule microarray, higher = more signal.
Assay [3] in a line: probe aCHRDL2 binding to arrayed compounds – biochemical, biotinylated probe, 635/667 nm fluorescence, primary screen (AID 1100). To be noted: small-molecule microarray, higher = more signal.
The nature of assay [4]: change in splice reporter luminescence, either direction, cell-based, HEK293, spliceosome inhibition project, primary screen (AID 1101).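 Further: HEK293 cells carrying a splicing-competent luciferase reporter gene; test concentration not given here.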 To be noted: HEK293 splicing luciferase reporter, 24 h, higher = more signal, called active from +8 up or from −8 down.
In assay [5] the target is Fibroblast growth factor 10 (Homo sapiens) (UniProt O15520). The assay can be described thus: compounds binding fibroblast growth factor 10 – biochemical, small-molecule microarray, 635 nm fluorescence, primary screen (AID 1102). To be noted: FGF10 binding, fluorescence 635 nm, higher = more signal.
For assay [6], the system named is glycogen synthase kinase-3 (GSK3A per assay name; protocol says GSK3B). The assay can be described thus: compounds binding glycogen synthase kinase-3 – biochemical, small-molecule microarray, 635 nm fluorescence, GSK3A, primary screen (AID 1103). Further: the record names both GSK3A and GSK3B. To be noted: fluorescence 635 nm, higher = more signal.
The target of assay [7] is Epidermal growth factor receptor (Homo sapiens) (UniProt P00533). The assay can be described thus: compounds binding epidermal growth factor receptor – biochemical, small-molecule microarray, 635 nm fluorescence, primary screen (AID 1104).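 Further: score merges 667 nm emission intensity with spot signal to noise over triplicate slides.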 To be noted: EGFR binding, higher = more signal.
Assay [8] concerns the target Follistatin-related protein 3 (Homo sapiens) (UniProt O95633). The assay can be described thus: compounds binding follistatin-related protein 3 – biochemical, small-molecule microarray, 635 nm fluorescence, primary screen (AID 1105).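 Further: score merges emission near 667 nm and signal to noise per printed spot across three slides.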 To be noted: FSTL3 binding, higher = more signal.
Assay [9] concerns the target Dickkopf-related protein 1 (Homo sapiens) (UniProt O94907). The assay can be described thus: small molecules binding DKK1 protein – biochemical, small-molecule microarray, 635 nm fluorescence scan, primary screen (AID 1106).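 Further: score merges emission near 667 nm with signal to noise over three replicate slides.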 To be noted: higher = more signal.
Assay [10] has as its system Inhibin beta A chain (activin A). The assay can be described thus: small molecules binding activin A – biochemical, small-molecule microarray, 635 nm fluorescence scan, primary screen (AID 1107).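 Further: mouse activin A protein probed at 4.33 µg/mL on printed slides; score merges bound-protein fluorescence near 667 nm with spot signal-to-noise.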 To be noted: INHBA, higher = more signal.
The subject of assay [11] is Human papillomavirus type 1a protein E7 (residues 44-93). The assay can be described thus: small molecules binding HPV E7 44-93 – biochemical, small-molecule microarray, residues 44-93, 635 nm fluorescence, primary screen (AID 1108).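 Further: E7 fragment applied at 1 µg/mL in TBST for 1 h at 4 C; score combines spot fluorescence with its signal to noise ratio.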 To be noted: fluorescence 635 nm, higher = more signal.
Assay [12] is described as follows: hepatitis C replication reporter changes, two-sided – Huh7 cells, luciferase reporter, HCV replication inhibitor project, primary screen (AID 1109).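 Further: huh7 hepatoma cells harbouring a luciferase neomycin HCV replicon reporter; luciferase luminescence as measure of HCV replicon replication; test concentration not given here.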 To be noted: Huh7 HCV replicon luciferase reporter, 48 h; higher = more signal. (A reporter such as luciferase makes a cellular process visible.)
Assay [13] concerns the target Left-right determination factor 2 (Homo sapiens) (UniProt O00292). The assay can be described thus: small molecules binding LEFTY2 protein – biochemical, small-molecule microarray, 635 nm fluorescence scan, primary screen (AID 1110). To be noted: higher = more signal.
The target of assay [14] is Calmodulin-1 (Homo sapiens) (UniProt P0DP23). The assay can be described thus: small molecules binding calmodulin-1 with EGTA – biochemical, small-molecule microarray, Cy5-labelled CALM1, profiling panel (AID 1111).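 Further: labelled calmodulin applied in Tris saline Tween buffer holding calcium plus EGTA and DTT.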 To be noted: Cy5-CALM1 binding fluorescence, higher = more signal.
Assay [15] shares this target. The assay can be described thus: small molecules binding Ca-loaded calmodulin-1 – biochemical, small-molecule microarray, Cy5-labelled CALM1, plus calcium, artefact control for SMM control-protein annotation, profiling panel (AID 1112).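 Further: score merges spot fluorescence with signal to noise from triplicate slides.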 To be noted: Cy5-CALM1 binding fluorescence, higher = more signal.
The nature of assay [16]: probe aWnt5a binding to arrayed compounds – biochemical, biotinylated probe, 635/667 nm fluorescence, primary screen (AID 1113).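 Further: score merges 667 nm fluorescence intensity with signal-to-noise per printed feature.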 To be noted: small-molecule microarray, higher = more signal.
Assay [17] in a line: probe aShh binding to arrayed compounds – biochemical, biotinylated probe, 635/667 nm fluorescence, primary screen (AID 1114).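 Further: probe is biotin-labelled aShh protein from a stem cell growth factor screen; measures binding of labelled protein to compounds printed on the slide; score merges feature fluorescence at 667 nm with signal-to-noise.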 To be noted: small-molecule microarray, higher = more signal.
Assay [18] can be described thus: probe aNog binding to arrayed compounds – biochemical, biotinylated probe, 635/667 nm fluorescence, primary screen (AID 1115).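 Further: probe is biotinylated aNog protein used at 0.15 µg/mL for 1 h at 4 C; z-score combines 667 nm fluorescence of each spot with its signal to noise.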 To be noted: small-molecule microarray, higher = more signal.
For assay [19], the target named is Torsin-1A-interacting protein 1 (Homo sapiens) (UniProt Q5JTV8). The assay can be described thus: compound microarray binding of lysate hLAP1 – cell lysate, small-molecule microarray, COS7 lysate, 635/667 nm fluorescence, primary screen (AID 1116). To be noted: 635 nm fluorescence, higher = more signal.
Assay [20] has as its target Alpha-bungarotoxin (Bungarus multicinctus) (UniProt P60615). The assay can be described thus: compounds binding labelled alpha-BTX control protein – biochemical, small-molecule microarray, Alexa647 label, 635/667 nm fluorescence, artefact control for SMM control protein annotation, profiling panel (AID 1117). To be noted: alpha-BTX-A647 binding fluorescence, higher = more signal.

Activity calls are given as the source filed them.

Torsin-1A-interacting protein 1 (Homo sapiens), sequence (Q5JTV8 whole entry, looked up): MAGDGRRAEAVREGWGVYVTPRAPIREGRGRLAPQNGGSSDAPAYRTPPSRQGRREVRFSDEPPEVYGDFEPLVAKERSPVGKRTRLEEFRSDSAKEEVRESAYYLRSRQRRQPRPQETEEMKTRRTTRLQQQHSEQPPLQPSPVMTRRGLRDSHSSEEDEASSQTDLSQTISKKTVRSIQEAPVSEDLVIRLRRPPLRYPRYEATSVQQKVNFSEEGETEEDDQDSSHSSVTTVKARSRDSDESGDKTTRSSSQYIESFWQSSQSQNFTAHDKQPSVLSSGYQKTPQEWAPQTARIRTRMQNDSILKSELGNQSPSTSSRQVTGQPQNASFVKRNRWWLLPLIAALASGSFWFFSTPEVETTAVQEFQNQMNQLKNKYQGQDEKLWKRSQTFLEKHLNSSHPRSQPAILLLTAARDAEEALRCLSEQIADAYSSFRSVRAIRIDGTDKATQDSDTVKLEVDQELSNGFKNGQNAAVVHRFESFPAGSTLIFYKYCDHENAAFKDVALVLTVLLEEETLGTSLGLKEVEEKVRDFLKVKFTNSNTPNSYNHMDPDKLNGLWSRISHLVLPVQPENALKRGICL
Left-right determination factor 2 (Homo sapiens), sequence (O00292 whole entry, looked up): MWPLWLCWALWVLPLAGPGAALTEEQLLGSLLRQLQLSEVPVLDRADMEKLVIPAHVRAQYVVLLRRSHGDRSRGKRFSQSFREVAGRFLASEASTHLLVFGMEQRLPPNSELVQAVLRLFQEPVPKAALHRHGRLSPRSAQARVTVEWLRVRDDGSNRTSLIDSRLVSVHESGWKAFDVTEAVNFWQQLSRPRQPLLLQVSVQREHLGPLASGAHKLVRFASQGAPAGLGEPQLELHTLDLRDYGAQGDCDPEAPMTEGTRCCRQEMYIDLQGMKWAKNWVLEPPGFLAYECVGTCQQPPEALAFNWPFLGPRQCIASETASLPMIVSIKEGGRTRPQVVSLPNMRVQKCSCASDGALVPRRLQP
Dickkopf-related protein 1 (Homo sapiens), sequence (O94907 whole entry, looked up): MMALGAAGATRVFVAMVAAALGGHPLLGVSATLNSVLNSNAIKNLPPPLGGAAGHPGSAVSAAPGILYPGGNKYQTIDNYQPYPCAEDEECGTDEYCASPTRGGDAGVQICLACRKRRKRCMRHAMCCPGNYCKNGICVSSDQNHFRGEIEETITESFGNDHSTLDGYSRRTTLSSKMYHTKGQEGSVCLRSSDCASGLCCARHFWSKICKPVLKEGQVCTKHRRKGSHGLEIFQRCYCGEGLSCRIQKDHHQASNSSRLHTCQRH
Epidermal growth factor receptor (Homo sapiens), sequence (P00533 whole entry, looked up): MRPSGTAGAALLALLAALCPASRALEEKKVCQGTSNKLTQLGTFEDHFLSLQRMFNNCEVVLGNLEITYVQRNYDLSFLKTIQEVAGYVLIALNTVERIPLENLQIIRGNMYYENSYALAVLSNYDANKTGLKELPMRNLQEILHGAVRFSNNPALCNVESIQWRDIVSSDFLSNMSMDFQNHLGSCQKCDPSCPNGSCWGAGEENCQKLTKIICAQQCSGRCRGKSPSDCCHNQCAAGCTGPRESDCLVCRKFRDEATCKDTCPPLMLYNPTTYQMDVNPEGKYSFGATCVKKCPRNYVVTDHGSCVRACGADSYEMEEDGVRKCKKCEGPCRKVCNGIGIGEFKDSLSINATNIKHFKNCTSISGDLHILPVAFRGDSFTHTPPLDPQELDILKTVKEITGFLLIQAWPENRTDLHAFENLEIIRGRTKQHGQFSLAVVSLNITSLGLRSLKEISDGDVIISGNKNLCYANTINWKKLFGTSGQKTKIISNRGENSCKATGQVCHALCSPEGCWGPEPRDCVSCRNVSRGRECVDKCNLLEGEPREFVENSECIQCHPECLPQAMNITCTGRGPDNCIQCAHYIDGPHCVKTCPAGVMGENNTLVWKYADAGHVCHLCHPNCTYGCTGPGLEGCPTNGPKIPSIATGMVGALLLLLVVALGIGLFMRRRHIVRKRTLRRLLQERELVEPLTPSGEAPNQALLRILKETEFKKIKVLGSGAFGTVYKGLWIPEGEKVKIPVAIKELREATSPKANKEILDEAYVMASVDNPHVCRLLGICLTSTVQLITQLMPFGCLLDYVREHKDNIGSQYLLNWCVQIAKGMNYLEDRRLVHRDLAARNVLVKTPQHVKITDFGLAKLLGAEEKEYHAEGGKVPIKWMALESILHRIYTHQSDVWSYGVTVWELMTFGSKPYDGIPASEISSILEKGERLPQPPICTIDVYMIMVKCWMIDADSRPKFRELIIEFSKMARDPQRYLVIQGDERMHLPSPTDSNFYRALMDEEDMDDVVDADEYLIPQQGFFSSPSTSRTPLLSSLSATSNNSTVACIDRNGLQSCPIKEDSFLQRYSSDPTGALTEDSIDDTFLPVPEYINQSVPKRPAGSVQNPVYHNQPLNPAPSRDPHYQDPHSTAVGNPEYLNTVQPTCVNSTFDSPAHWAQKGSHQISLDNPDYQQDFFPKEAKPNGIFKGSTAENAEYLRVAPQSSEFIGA
Follistatin-related protein 3 (Homo sapiens), sequence (O95633 whole entry, looked up): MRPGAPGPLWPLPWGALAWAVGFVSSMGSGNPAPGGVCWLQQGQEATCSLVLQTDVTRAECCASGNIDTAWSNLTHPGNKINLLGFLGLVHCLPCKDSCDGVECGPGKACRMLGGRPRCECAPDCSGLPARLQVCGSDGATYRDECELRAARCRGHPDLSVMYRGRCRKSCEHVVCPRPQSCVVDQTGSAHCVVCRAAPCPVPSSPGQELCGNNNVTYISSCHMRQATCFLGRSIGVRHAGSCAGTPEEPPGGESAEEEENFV
Alpha-bungarotoxin (Bungarus multicinctus), sequence (P60615 whole entry, looked up): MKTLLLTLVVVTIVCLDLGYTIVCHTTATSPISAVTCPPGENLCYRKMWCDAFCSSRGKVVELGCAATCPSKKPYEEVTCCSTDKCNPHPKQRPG
Fibroblast growth factor 10 (Homo sapiens), sequence (O15520 whole entry, looked up): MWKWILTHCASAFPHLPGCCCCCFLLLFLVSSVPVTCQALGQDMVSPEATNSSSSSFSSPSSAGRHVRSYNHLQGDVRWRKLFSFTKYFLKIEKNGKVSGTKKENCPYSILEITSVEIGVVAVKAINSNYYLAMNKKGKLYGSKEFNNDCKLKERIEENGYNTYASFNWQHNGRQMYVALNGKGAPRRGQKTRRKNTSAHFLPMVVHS

Take `COc1ccc(NN2C(C(O)c3ccccc3)C=CC3C(=O)N(C4CCCCC4)C(=O)C32)cc1` (stereo not given): the composite z-score in assay [1] is 1.25; in assay [2] it was 0.535; in [3], 0.291; in assay [5], 1.24; in assay [6], 1.28; in [7] it was 0.122. Also, the composite z-score in assay [8] was 1.21; in assay [9] it was 0.453; in [10] it was 0.786; in assay [11], 1.45; in assay [13] it was 0.395; in [14], 1.38. Further, the composite z-score is -0.15 in assay [15]; 0.0974 in [16]; 0.13 in assay [17]; 0.908 in [18]; 0.644 in [19]; 1.13 in assay [20]. The results for the z-score in assay [4] and in assay [12] were -1.18 (inactive) and -0.888, respectively.

Regarding `COCCCNC(=O)[C@]1(Cc2ccccc2CN=[N+]=[N-])N=C(c2ccc(OCCCO)cc2)O[C@@H]1c1ccccc1N=[N+]=[N-]`, the composite z-score in assay [1] worked out at 0.427; in assay [2], 1.36; in assay [3], 1.38; in assay [5], 0.575; in [6], 0.672; in [7], 0.003. For the same compound, the composite z-score is 0.205 in assay [8]; 0.0122 in assay [9]; 1.4 in assay [10]; 0.693 in assay [11]; -0.581 in assay [13]; 1.27 in assay [14]. Besides, the composite z-score in assay [15] was found to be 1.18; in assay [16] it was 0.133; in [17], 1.16; in assay [18], 0.467; in assay [19], 0.939; in [20], 2.35. The z-score was -0.486 (inactive) in assay [4] and -2.06 in assay [12].

In the case of `COC(=O)C(CC#Cc1ccc2c(c1)[C@]1(C(=O)N2)[C@H](C(=O)N2CCN(c3ncccn3)CC2)[C@H]2C(=O)O[C@H](c3ccccc3)[C@H](c3ccccc3)N2[C@@H]1c1ccc(O)cc1)C(=O)OC`, the composite z-score in assay [1] amounted to 1.57; in assay [2], 2.26; in assay [3] it was 1.34; in assay [5], 1.09; in assay [6] it was 1.37; in assay [7], 1.18. The composite z-score was 1.47 in assay [8]; 0.856 in assay [9]; 1.59 in assay [10]; 0.335 in [11]; 0.813 in [13]; 2.18 in assay [14]. In addition, the composite z-score in [15] stood at 1.36; in assay [16], 0.436; in [17] it was 0.87; in assay [18], 1.16; in assay [19], 2.45; in assay [20] it was 2.29. Besides, the z-score in [4] is -0.0485 (inactive); in [12], -1.66.

For the compound `O=C(CS)NCCCCCCNC(=O)[C@H]1C[C@H]2C(=O)NCC(=O)N2[C@H]1c1cccc(OCCO)c1`, the composite z-score in assay [1] is 1.09; in [2], -0.0292; in assay [3] it was -0.027; in assay [5], 0.901; in assay [6] it was -0.21; in assay [7], 0.696. Besides, the composite z-score in [8] was 0.604; in assay [9], 0.602; in [10] it was 0.665; in [11] it was 0.864; in assay [13] it was 0.281; in [14], 0.214. Besides, the composite z-score in assay [15] came to 0.214; in assay [16], 0.0079; in [17], 0.123; in [18], 0.113; in [19], 0.469; in assay [20] it was 1.36. Further, the z-score in assay [4] is -2.02 (inactive); in assay [12] it was 0.36.

Consider `COc1ccc([Si](C)(C)[C@H]2[C@H](CC(=O)N3CCC[C@H]3CO)O[C@@]3(C(=O)N(Cc4cccc(N5CCCCC5=O)c4)c4ccccc43)[C@@H]2C)cc1`, for which the composite z-score in assay [1] is 1.01; in [2], -0.297; in assay [3], -0.441; in [5] it was 1.3; in assay [6], 1.21; in assay [7], 0.532. The composite z-score in [8] was 1.26; in [9] it was 0.823; in [10], 0.248; in [11] it was 1.3; in assay [13], 0.854; in assay [14], 0.733. Also, the composite z-score in [15] was 0.222; in assay [16] it was -0.101; in assay [17], 0.396; in assay [18], 0.381; in [19], 1.06; in [20] it was 1.22. Also, the z-score in [4] was 1.06 (inactive); in assay [12], -2.54.
